Consider 34 sequences from the supplement of paper PMC12645437, “Orthogonal IMiD-Degron Pairs Induce Selective Protein Degradation in Cells” (ACS Chemical Biology, 2025).

The assay deals with T1, CRBN, Q96SW2.
T1 chain: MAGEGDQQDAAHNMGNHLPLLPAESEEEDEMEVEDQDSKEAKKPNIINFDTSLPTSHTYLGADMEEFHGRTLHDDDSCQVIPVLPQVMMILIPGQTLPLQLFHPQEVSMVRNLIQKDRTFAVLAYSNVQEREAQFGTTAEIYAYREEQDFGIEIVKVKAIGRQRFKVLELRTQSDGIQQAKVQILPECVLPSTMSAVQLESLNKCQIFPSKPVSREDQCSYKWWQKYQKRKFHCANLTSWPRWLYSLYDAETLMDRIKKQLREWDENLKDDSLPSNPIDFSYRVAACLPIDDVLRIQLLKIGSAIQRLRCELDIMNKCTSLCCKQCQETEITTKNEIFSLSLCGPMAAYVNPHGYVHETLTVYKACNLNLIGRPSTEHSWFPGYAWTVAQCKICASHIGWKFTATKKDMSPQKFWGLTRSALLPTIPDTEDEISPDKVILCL
In words: log2 fold change of degron read counts, EGFP-low vs EGFP+ sorted cells (limma voom), compound-induced degradation; higher = more compound-induced degradation of the degron-EGFP fusion; degrons are variants of IKZF1/3 zinc finger 2; compound dose not given here. The note with it: Jurkat, 18 h.

Where [1] appears, read: compound: compound 19 (5-tert-butyl-thalidomide).
Where [2] appears, read: compound: compound 22 (5-morpholino-thalidomide).
The mark [3] stands for this setting: compound: compound 33 (diphenyl IMiD analogue).

In all, about 8,300 sequences were measured (“log2 fold change of degron read counts, EGFP-low vs EGFP+ sorted cells (limma voom), compound-induced degradation”: median about -1.1, highest 2% from about 3.2 on). What follows is part of a selection rich in the highest values, with near analogues and random picks from the rest.
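Note: pooled lentiviral library of zinc finger degron-EGFP fusions in mCherry-positive Jurkat cells, FACS-sorted after compound exposure, with degron abundance counted by next-generation sequencing.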

In the case of FTCPICGHHFTQKGNLLRHIKL [46F_47T_49P_50I_52G_53H_54H_55F_67L_, Q9UKT9], the “log2 fold change of degron read counts” value runs as follows: under setting [1], -2.5; under setting [2], -2.32; under setting [3], -1.56; (compound: thalidomide) -1.14.

On to FTCEQCGAKFTQKGNLLRHIKL [46F_47T_49E_50Q_52G_53A_54K_55F_67L_, Q9UKT9], for which the “log2 fold change of degron read counts” value by setting is: under setting [1], -1.64; under setting [2], -1.04; under setting [3], -1.94; (compound: thalidomide) 0.449.

FVCPQCGAVFTQKGNLLRHIKL [46F_47V_49P_50Q_52G_53A_54V_55F_67L_, Q9UKT9]: the “log2 fold change of degron read counts” value is -2.28 under setting [1], -1.6 under setting [2], 0.556 under setting [3] and -0.724 (compound: thalidomide).

With FDCPVCGAVFTQKGNLLRHIKL [46F_47D_49P_50V_52G_53A_54V_55F_67L_, Q9UKT9], the “log2 fold change of degron read counts” value runs as follows: under setting [1], 0.0323; under setting [2], -0.349; under setting [3], 1.32; (compound: thalidomide) 1.15.

Turning to FYCNICGAVFTQKGNLLRHIKL [46F_47Y_49N_50I_52G_53A_54V_55F_67L_, Q9UKT9], the “log2 fold change of degron read counts” value under setting [1] was 1.85, the “log2 fold change of degron read counts” value under setting [2] turned out to be 2.59, the “log2 fold change of degron read counts” value under setting [3] came out at 1.47 and the “log2 fold change of degron read counts” value (compound: thalidomide) is -0.489.

For the sequence FMCPVCGAVFTQKGNLLRHIKL [46F_47M_49P_50V_52G_53A_54V_55F_67L_, Q9UKT9], the “log2 fold change of degron read counts” value was -1.41 under setting [1], -0.169 under setting [2], 1.97 under setting [3] and 1.09 (compound: thalidomide).

For FKCNICGAVFTQKGNLLRHIKL [46F_47K_49N_50I_52G_53A_54V_55F_67L_, Q9UKT9], the “log2 fold change of degron read counts” value by setting is: under setting [1], -2.43; under setting [2], -2.68; under setting [3], -2.59; (compound: thalidomide) -1.81.

For FQCPQCGAVFTQKGNLLRHIKL [46F_47Q_49P_50Q_52G_53A_54V_55F_67L_, Q9UKT9], the “log2 fold change of degron read counts” value reads like this: under setting [1], -1.53; under setting [2], 0.725; under setting [3], 0.715; (compound: thalidomide) 3.42.

In the case of FFCPQCGAVFTQKGNLLRHIKL [46F_47F_49P_50Q_52G_53A_54V_55F_67L_, Q9UKT9], the “log2 fold change of degron read counts” value under setting [1] was 0.252, the “log2 fold change of degron read counts” value under setting [2] turned out to be 0.896, the “log2 fold change of degron read counts” value under setting [3] turned out to be 0.248 and the “log2 fold change of degron read counts” value (compound: thalidomide) was -0.636.

In the case of FGCPVCGAVFTQKGNLLRHIKL [46F_47G_49P_50V_52G_53A_54V_55F_67L_, Q9UKT9], the “log2 fold change of degron read counts” value under setting [1] is 3.56, the “log2 fold change of degron read counts” value under setting [2] is 2.4, the “log2 fold change of degron read counts” value under setting [3] was 2.72 and the “log2 fold change of degron read counts” value (compound: thalidomide) was 1.15.

In the case of FVCPVCGAVFTQKGNLLRHIKL [46F_47V_49P_50V_52G_53A_54V_55F_67L_, Q9UKT9], the “log2 fold change of degron read counts” value runs as follows: under setting [1], -0.832; under setting [2], 1.08; under setting [3], 1.95; (compound: thalidomide) 1.7.

For the sequence FQCPVCGAVFTQKGNLLRHIKL [46F_47Q_49P_50V_52G_53A_54V_55F_67L_, Q9UKT9], the “log2 fold change of degron read counts” value reads like this: under setting [1], -0.23; under setting [2], 3.11; under setting [3], 2.75; (compound: thalidomide) 3.75.

Turning to FSCPVCGAVFTQKGNLLRHIKL [46F_47S_49P_50V_52G_53A_54V_55F_67L_, Q9UKT9], the “log2 fold change of degron read counts” value was 1.86 under setting [1], 1.28 under setting [2], 2.79 under setting [3] and 1.39 (compound: thalidomide).

FQCNICGAVFTQKGNLLRHIKL [46F_47Q_49N_50I_52G_53A_54V_55F_67L_, Q9UKT9]: the “log2 fold change of degron read counts” value is -1.01 under setting [1], 2.01 under setting [2], 1.99 under setting [3] and 3.47 (compound: thalidomide).

Turning to FHCDQCGAPFTQKGNLLRHIKL [46F_47H_49D_50Q_52G_53A_54P_55F_67L_, Q9UKT9], the “log2 fold change of degron read counts” value under setting [1] was -0.672, the “log2 fold change of degron read counts” value under setting [2] was -1.82, the “log2 fold change of degron read counts” value under setting [3] was -1.8 and the “log2 fold change of degron read counts” value (compound: thalidomide) is -2.97.

Turning to FKCSVCGHPFTQKGNLLRHIKL [46F_47K_49S_50V_52G_53H_54P_55F_67L_, Q9UKT9], the “log2 fold change of degron read counts” value by setting is: under setting [1], -2.15; under setting [2], -2.09; under setting [3], -2.23; (compound: thalidomide) -1.7.

As to FYCPICGHMFTQKGNLLRHIKL [46F_47Y_49P_50I_52G_53H_54M_55F_67L_, Q9UKT9], the “log2 fold change of degron read counts” value is -1.06 under setting [1], -1.25 under setting [2], -0.462 under setting [3] and -1.34 (compound: thalidomide).

As to FECDVCGAMFTQKGNLLRHIKL [46F_47E_49D_50V_52G_53A_54M_55F_67L_, Q9UKT9], the “log2 fold change of degron read counts” value by setting is: under setting [1], -2.71; under setting [2], -3.65; under setting [3], -2.05; (compound: thalidomide) -1.53.

For FWCEQCGANFTQKGNLLRHIKL [46F_47W_49E_50Q_52G_53A_54N_55F_67L_, Q9UKT9], the “log2 fold change of degron read counts” value was 0.0998 under setting [1], 2.8 under setting [2], -0.0431 under setting [3] and -0.721 (compound: thalidomide).

For the sequence FICNVCGAVFTQKGNLLRHIKL [46F_47I_49N_50V_52G_53A_54V_55F_67L_, Q9UKT9], the “log2 fold change of degron read counts” value runs as follows: under setting [1], -2.28; under setting [2], -1.69; under setting [3], 0.455; (compound: thalidomide) -0.566.

On to FYCNVCGAVFTQKGNLLRHIKL [46F_47Y_49N_50V_52G_53A_54V_55F_67L_, Q9UKT9], for which the “log2 fold change of degron read counts” value runs as follows: under setting [1], -0.0367; under setting [2], 1.2; under setting [3], 0.445; (compound: thalidomide) -1.56.

Take FQCNVCGAVFTQKGNLLRHIKL [46F_47Q_49N_50V_52G_53A_54V_55F_67L_, Q9UKT9]: the “log2 fold change of degron read counts” value is, setting by setting: under setting [1], -1.74; under setting [2], 1.21; under setting [3], 1.22; (compound: thalidomide) 3.41.

FSCPVCGAQFTQKGNLLRHIKL [46F_47S_49P_50V_52G_53A_54Q_55F_67L_, Q9UKT9]: the “log2 fold change of degron read counts” value runs as follows: under setting [1], 2.24; under setting [2], 2.08; under setting [3], 1.65; (compound: thalidomide) 1.45.

As to FCCPVCGAQFTQKGNLLRHIKL [46F_47C_49P_50V_52G_53A_54Q_55F_67L_, Q9UKT9], the “log2 fold change of degron read counts” value by setting is: under setting [1], 2.69; under setting [2], 2.25; under setting [3], 2.84; (compound: thalidomide) 2.3.

For FVCPQCGAQFTQKGNLLRHIKL [46F_47V_49P_50Q_52G_53A_54Q_55F_67L_, Q9UKT9], the “log2 fold change of degron read counts” value is, setting by setting: under setting [1], -1.74; under setting [2], 0.725; under setting [3], 1.72; (compound: thalidomide) 1.08.

FRCPVCGAQFTQKGNLLRHIKL [46F_47R_49P_50V_52G_53A_54Q_55F_67L_, Q9UKT9]: the “log2 fold change of degron read counts” value is -0.139 under setting [1], 0.391 under setting [2], 0.974 under setting [3] and 1.28 (compound: thalidomide).

Consider FMCPVCGAQFTQKGNLLRHIKL [46F_47M_49P_50V_52G_53A_54Q_55F_67L_, Q9UKT9], for which the “log2 fold change of degron read counts” value was -0.258 under setting [1], 1.27 under setting [2], 2.9 under setting [3] and 1.78 (compound: thalidomide).

Turning to FLCPVCGAQFTQKGNLLRHIKL [46F_47L_49P_50V_52G_53A_54Q_55F_67L_, Q9UKT9], the “log2 fold change of degron read counts” value under setting [1] stood at 0.29, the “log2 fold change of degron read counts” value under setting [2] was -0.0233, the “log2 fold change of degron read counts” value under setting [3] came to 1.82 and the “log2 fold change of degron read counts” value (compound: thalidomide) is 1.61.

FACPQCGAQFTQKGNLLRHIKL [46F_47A_49P_50Q_52G_53A_54Q_55F_67L_, Q9UKT9]: the “log2 fold change of degron read counts” value runs as follows: under setting [1], 0.495; under setting [2], -1.5; under setting [3], -0.396; (compound: thalidomide) -1.08.

For FFCPVCGAQFTQKGNLLRHIKL [46F_47F_49P_50V_52G_53A_54Q_55F_67L_, Q9UKT9], the “log2 fold change of degron read counts” value turned out to be 3.11 under setting [1], 3.47 under setting [2], 2.43 under setting [3] and 1.92 (compound: thalidomide).

Take FVCPVCGAQFTQKGNLLRHIKL [46F_47V_49P_50V_52G_53A_54Q_55F_67L_, Q9UKT9]: the “log2 fold change of degron read counts” value is -0.526 under setting [1], 2.62 under setting [2], 2.83 under setting [3] and 2.98 (compound: thalidomide).

On to FYCPVCGAQFTQKGNLLRHIKL [46F_47Y_49P_50V_52G_53A_54Q_55F_67L_, Q9UKT9], for which the “log2 fold change of degron read counts” value is, setting by setting: under setting [1], 2.88; under setting [2], 3.65; under setting [3], 2.38; (compound: thalidomide) 1.69.

For FWCPQCGAQFTQKGNLLRHIKL [46F_47W_49P_50Q_52G_53A_54Q_55F_67L_, Q9UKT9], the “log2 fold change of degron read counts” value was determined as 0.804 under setting [1], 3.54 under setting [2], 1.31 under setting [3] and 0.158 (compound: thalidomide).

For FWCPVCGAQFTQKGNLLRHIKL [46F_47W_49P_50V_52G_53A_54Q_55F_67L_, Q9UKT9], the “log2 fold change of degron read counts” value under setting [1] was found to be 2.98, the “log2 fold change of degron read counts” value under setting [2] was 3.92, the “log2 fold change of degron read counts” value under setting [3] was determined as 2.63 and the “log2 fold change of degron read counts” value (compound: thalidomide) worked out at 2.09.
